Screens (PubChem)
Only some compounds are listed: those with a hit (about 2.1% of all), similar ones and a draw of the others.
Efa HMGR inh: inhibitors of class II HMG-CoA reductase from Enterococcus faecalis. purified E. faecalis HMGR, NADPH absorbance 340 nm kinetic. inhibition, % at 10 µM. hit rate 0.41% among 190,000. AID 1066;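 active = inhibition above a set limit, the median over all tested compounds plus 3 SD, cut at about 9.5% in these data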;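 also: enzyme runs in reverse so mevalonate oxidation gives rising NADPH absorbance; 0% = complete reaction with DMSO and 100% = background rate lacking mevalonate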
PGE2 EP2 inh: inhibitors of human EP2 prostaglandin E2 receptor; hit rate 0.52% among 260,000; inhibition, % at 25 µM; AID 1422; C6 glioma cells expressing human EP2, cAMP TR-FRET; cells stimulated with saturating PGE2;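 active = percent inhibition above 40 after rounding to a whole number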;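 also: rat C6 glioma host cells with rolipram phosphodiesterase inhibitor present; the protocol text gives 20 µM as final concentration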
Target sequence (P43116 whole entry, looked up): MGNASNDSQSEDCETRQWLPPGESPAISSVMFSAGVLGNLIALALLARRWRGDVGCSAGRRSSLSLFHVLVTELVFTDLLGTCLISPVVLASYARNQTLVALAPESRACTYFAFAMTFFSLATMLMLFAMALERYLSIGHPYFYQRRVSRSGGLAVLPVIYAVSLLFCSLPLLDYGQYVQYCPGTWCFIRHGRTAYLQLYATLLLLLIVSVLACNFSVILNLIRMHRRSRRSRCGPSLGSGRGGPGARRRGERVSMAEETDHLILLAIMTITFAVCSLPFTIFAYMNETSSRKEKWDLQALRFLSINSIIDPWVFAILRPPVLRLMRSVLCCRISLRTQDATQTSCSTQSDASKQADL
Avidin bead fluor: compound fluoresces at 488/530 nm on avidin beads; compound fluorescence 488/530 nm, flow cytometry; active compounds read high; fluorescence (KMESF) at 10 µM; hit rate 0.38% among 220,000; AID 1775; in the data active = fluorescence above about 47
GSH fluor: GSH bead compound fluorescence profile; AID 1776; GSH beads flow cytometry, compound fluorescence 488/530 nm; active compounds read high; hit rate 0.25% among 190,000; fluorescence (KMESF) at 10 µM; in the data active = fluorescence above about 89;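 also: glutathione beads carrying GST-tagged Bcl family fusion proteins plus one bare bead set; values are compound well signal with DMSO vehicle wells as background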
EP2 modulator: modulates human prostaglandin E2 receptor EP2 signaling | induction, % at 25 µM | AID 940 | EP2-expressing cells, cAMP HTRF FRET, PGE2 co-stimulation | P43116 | hit rate 0.83% among 260,000;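 active = compounds whose cAMP rise, as percent of the full-agonist control response, exceeds 60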;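 also: rat C6 glioma line stably carrying human EP2 under a CMV promoter; the protocol text gives 20 µM as final concentration; 100% = response of wells given 1 µM PGE2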
EP2 confirm: human EP2 receptor cAMP induction, negative in counter-screens. hit rate 47% among 1,300. shares compounds with EP2 modulator. C6 glioma EP2 cells, cAMP HTRF induction; plus low (about EC15) PGE2 agonist. calls only at 20 µM (by protocol). AID 1080;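 active = cAMP induction above 50% in the main assay while under 30% in all four parallel counter assays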;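 also: rat C6 glioma cells stably expressing human EP2 receptor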
An asterisk follows results filed as active; i = inactive; · = no result shown; + = active, no number; ! = not active in a repeat.

SMILES | Efa HMGR inh | PGE2 EP2 inh | Avidin bead fluor | GSH fluor | EP2 modulator | EP2 confirm
N#Cc1c(-c2c(Cl)cccc2Cl)noc1/C=C/Nc1ccc(C(=O)O)cc1 | -3.2 | 5.5 | 22 | 6 | 68.5* | +
COC(=O)c1[nH]c2cccc(OC)c2c1NC(=O)CCN1CCC(C)CC1 | 0.2 | 18.6 | 33 | 22 | 4.3 | ·
CCCNS(=O)(=O)c1ccc(CCC(=O)N2CCCCCC2)cc1 | · | 18.9 | · | · | -2.1 | ·
c1ccc2c(c1)OCC(c1csc3ncnc(N4CCCCC4)c13)O2 (stereo unspecified) | -4.4 | 18.8 | 21 | 17 | 84.3* | +
Cc1ccc(-n2c(SCC(N)=O)nnc2-c2cccnc2)cc1 | · | 9.0 | · | · | -6.3 | ·
CCCn1c(SCC(=O)c2ccc(OC)cc2)nnc1-c1ccco1 | · | 12.1 | · | · | -50.2 | ·
CCOC(=O)c1c(NC(=O)c2ccn(CC)n2)sc2c1CCCC2 | -5.2 | 10.8 | 10 | 32 | 60.3 | i
O=C1NC2(CCN(C(=O)c3nccc4ccccc34)CC2)Nc2ccccc21 | · | 7.2 | · | · | -18.5 | ·
CCOC(=O)C1=C(N)OC(C)=C(C#N)C1c1ccco1 (stereo unspecified) | 3.1 | 10.5 | 14 | 20 | 53.1 | i
COc1ccc(-c2cc(C(F)(F)F)nc(N3CCCCC3)n2)cc1OC | -3.6 | 2.5 | 39 | 12 | 55.5 | +
CCC(c1nnnn1C1CCCCC1)N(Cc1cccs1)Cc1cc2ccc(C)c(C)c2[nH]c1=O (stereo unspecified) | · | 12.5 | · | · | 51.0 | ·
COC1(OC)N=C(N)C2(C#N)C(c3ccc(C)cc3)C12C#N (stereo unspecified) | 2.7 | 5.1 | 9 | 21 | 3.9 | ·
CCOC(=O)c1c(NC(=O)CN2CCN(C(=O)c3ccco3)CC2)sc2c1CCCC2 | 2.2 | · | 7 | 20 | 60.0 | i
Cc1cc(C)cc(OC2CCCCC2NS(=O)(=O)c2ccccc2)c1 (stereo unspecified) | 4.5 | 7.9 | 11 | 14 | 65.2* | +
O=C(CSc1nnc(-c2cc3ccccc3cc2O)n1Cc1ccco1)c1ccc(F)cc1 | 3.3 | 2.9 | 8 | 8 | 50.2 | i
CCOC(=O)C(Cc1ccccc1)(NC(C)=O)C(=O)OCC | 0.5 | 7.6 | 33 | 45 | 84.8* | i
O=C(Nc1ccccc1)c1nn(-c2cccc(C(F)(F)F)c2)ccc1=O | 2.8 | 8.3 | 11 | 21 | 83.8* | +
O=C(/C(=C/O)N=Nc1ccccc1)c1cccs1 | 7.4 | 3.8 | 24 | 7 | 81.1* | +
COc1ccc(C(=O)NCCCN2CCOCC2)cc1OC | -8.0 | 3.5 | 38 | 19 | 67.8* | i
CCOc1ccc2c(c1)NC1(CCN(C(=O)c3ccccc3F)CC1)c1cccn1-2 | · | 9.2 | · | · | -24.1 | ·
CCC(=O)N(Cc1ccc(Cl)cc1)Cc1cc2cc(C)ccc2[nH]c1=O | · | 8.7 | · | · | -47.3 | ·
COc1ccc(C(=O)N2N=C(c3ccccc3)CC2(O)C(F)(F)F)cc1 (stereo unspecified) | 1.0 | 10.5 | 5 | 22 | 83.0* | +
Nn1cnc2c(c1=O)C1(CCCCC1)Cc1ccccc1-2 | 0.1 | 2.1 | 16 | 12 | 73.2* | i
O=c1[nH]c(N/N=C/c2ccccc2)nc2ccccc12 | -4.2 | 6.5 | 24 | 24 | 68.6* | +
CC1CCN(C(=O)C2c3ccccc3C(=O)N3CCc4ccccc4C23)CC1 (stereo unspecified) | -7.4 | 3.3 | 21 | 13 | 5.9 | ·
SMILES | Efa HMGR inh | PGE2 EP2 inh | Avidin bead fluor | GSH fluor | EP2 modulator | EP2 confirm
Cc1cc(/C=C2/SC(=O)NC2=O)cc(C)c1O | · | 11.7 | · | · | 6.6 | ·
CCOC(=O)c1cc2sc(C)cc2n1CC(=O)NCCOC | · | 17.0 | · | · | -0.7 | ·
COC(=O)c1c(NC(NC(=O)C(C)C)C(Cl)(Cl)Cl)sc2c1CCCC2 (stereo unspecified) | -3.1 | 4.1 | 2 | 8 | 55.7 | i
COc1ccc(CN2CCC(C(=O)NC(C)(C)C)CC2)c(OC)c1 | · | 15.7 | · | · | -9.2 | ·
Cc1cccc(Oc2sc(C(=O)c3ccccc3)c(N)c2C#N)c1 | 1.1 | 7.7 | 35 | 15 | 72.0* | i
COc1ccc(-c2nc3cnccn3c2NCc2ccc(F)cc2)cc1CO | · | 11.8 | · | · | -83.4 | ·
CCCCc1n[nH]c(=S)n1Cc1ccc(Cl)cc1 | 0.5 | 5.7 | 26 | 10 | 51.9 | i
O=C(c1cccnc1)N1CCC[C@@H](Cn2cc(C(=O)N3CCOCC3)nn2)C1 | · | · | · | · | -12.3 | ·
COc1ccc(NC(=O)c2c(N)no[n+]2[O-])cc1 | -2.2 | 5.6 | 25 | 9 | -12.1 | ·
Cc1ccc(CN(CCCn2ccnc2)Cc2cc(F)ccc2F)s1 | · | 4.2 | · | · | 35.3 | ·
Cc1nn(C)cc1CN1CCn2c(nc(-c3ccc(N(C)C)cc3)c2NC(C)(C)C)C1 | · | 8.1 | · | · | -40.3 | ·
Cc1cccc2cc(CN(CCN3CCOCC3)C(=S)NCc3ccco3)c(=O)[nH]c12 | · | 5.6 | · | · | -12.6 | ·
Cc1cc(C)n(-c2nc3ccccc3nc2Nc2ccc3[nH]c(=O)[nH]c3c2)n1 | -3.2 | 9.3 | 11 | 27 | 83.0* | i
Cn1c(CCNC(=O)c2ccccc2F)nnc1SCC(=O)Nc1ccccc1F | -3.5 | 5.4 | 11 | 17 | 13.5 | ·
Nc1c(C(=O)NCc2ccco2)c2nc3ccccc3nc2n1CCc1ccccc1 | -2.1 | 9.8 | 3 | 20 | 68.0* | i
CCNC(=O)C1CCN(S(=O)(=O)c2cc(OC)ccc2OC)CC1 | · | 13.7 | · | · | -10.6 | ·
O=C(c1ccccc1O)N1N=C(c2ccccc2)CC1(O)C(F)(F)F (stereo unspecified) | -8.7 | 1.7 | 6 | 12 | 77.7* | i
CCN(CC)C(=O)CSc1nc2ccccc2c(=O)[nH]1 | -0.5 | 13.4 | 5 | 32 | 12.7 | ·
N#Cc1c(N)nc2c3c(sc(=N)c2c1N)NC(=O)CC3c1c(F)cccc1Cl (stereo unspecified) | -7.5 | 8.4 | 23 | 10 | 67.8* | +
S=c1nc[nH]c2c1[nH]c1ccccc12 | -4.5 | 13.9 | 34 | 16 | 82.7* | i
CO[C@H]1C[C@H](O[C@H]2[C@H](C)[C@@H](OC3O[C@H](C)C[C@H](N(C)C)[C@H]3O)[C@@H](C)C[C@]3(CO3)C(=O)[C@H](C)[C@@H](O)[C@@H](C)[C@@H](C)OC(=O)[C@@H]2C)O[C@@H](C)[C@@H]1O (stereo partly specified) | · | 13.7 | · | · | -15.9 | ·
COc1cc(C2NC(=O)C(C#N)=C(S)N2c2cccc(C)c2)ccc1OC(C)C (stereo unspecified) | · | 7.2 | · | · | -3.0 | ·
COc1ccc2cc3c(N)nn(C(=O)C4CCC(C(C)(C)C)CC4)c3nc2c1 (stereo unspecified) | 6.1 | 13.5 | 6 | 13 | 68.7* | i
Fc1ccc(-c2cc(-c3ccccc3)nc(-n3cccn3)n2)cc1 | -4.2 | 11.8 | 9 | 16 | 41.3 | +
CCCCCn1c(CN2CCN(c3cc(Cl)ccc3C)CC2)nc2c1c(=O)[nH]c(=O)n2C | -6.4 | 6.1 | 10 | 5 | 78.2* | i
COc1cccc2[nH]c3c(N4CCCC(C)C4)ncnc3c12 (stereo unspecified) | 7.9 | 6.1 | 16 | 11 | 93.8* | +
COC1=CC(C)[C@@H]2C[C@H]3OC(=O)C[C@H]4C(C)=C(OC)C(=O)C([C@@]34C)[C@@]2(C)C1=O (stereo partly specified) | · | 3.6 | · | · | 9.8 | ·
Cc1cc(C)c(S(=O)(=O)O)c(C)n1 | 1.7 | 11.9 | 34 | 15 | 77.4* | i
